Results published in ChEMBL document CHEMBL3988442, “University of Dundee, Small-Polar-MMV Screening Library” (2021).
Among all 48,000 compounds or so, about 13,000 (27%) showed an effect of 50% or more. Some of the results follow.

These compounds were tested on Wolbachia pipientis (assay: Anti-Wolbachia Cell-Based Screen). Conditions: 5 µM.
Assay type: functional
Set-up: scale not given: in the data most compounds retested in dose-response had high values

In order of falling “Percent Effect” value:
1. CC(=O)N1N=C(c2ccccc2)OC1C(=O)NCCc1ccc(Cl)cc1 (stereo unspecified)  146.7%
2. Cc1cccc(Cn2cc(C)c(N)n2)c1  142%
3. CC(=O)N1N=C(c2ccccc2)OC1C(=O)NCCc1cccc(F)c1 (stereo unspecified)  137.5%
4. CC(=O)N1N=C(c2cccs2)OC1C(=O)NCCc1cccc(Cl)c1 (stereo unspecified)  135.3%
5. Cc1cn2c(n1)CCC(NC(=O)c1csc(C(C)C)n1)C2 (stereo unspecified)  134.7%
6. CC(=O)N1C[C@@H](c2ccsc2)[C@@H]2CN(Cc3ccccc3Cl)CC[C@@H]21  132.7%
7. CC(=O)N1N=C(c2ccccc2)OC1C(=O)NCCOc1ccccc1 (stereo unspecified)  130.7%
8. CS(=O)(=O)NC1CCN(C(=O)NCc2cccnc2)CC1  127.5%
9. Cc1ncc(C(=O)NC2CCc3nccn3C2)c(C(C)C)n1 (stereo unspecified)  126.1%
10. CC(=O)N1N=C(c2ccccc2)OC1C(=O)NCCN(C(C)C)C(C)C (stereo unspecified)  125.8%
11. CC(=O)NC1CCCN(C(=O)NCc2cc[nH]n2)C1 (stereo unspecified)  125.6%
12. Cc1cn2c(n1)CCC(NC(=O)c1cncnc1C)C2 (stereo unspecified)  122.4%
13. CC(=O)NC1CCCN(C(=O)NCc2cccnc2)C1 (stereo unspecified)  121%
14. CC(=O)N1C[C@@H](c2ccsc2)[C@@H]2CN(Cc3ccccc3C)CC[C@@H]21  115.6%
15. CC(=O)N1N=C(c2ccccc2)OC1C(=O)NCCc1ccc(O)cc1 (stereo unspecified)  114.8%
16. CC(=O)N1N=C(c2ccccc2)OC1C(=O)NCCc1ccc(C)cc1 (stereo unspecified)  114.7%
17. Cc1cn(Cc2ccccc2)nc1N  112.8%
18. O=C(NCc1cc[nH]n1)N1CCCC(N2CCCC2)C1 (stereo unspecified)  111.7%
19. COc1ccccc1CN1CC[C@H]2[C@@H](C1)[C@H](c1ccsc1)CN2C(C)=O  109%
20. CCc1ncncc1C(=O)NC1CCc2nc(C)cn2C1 (stereo unspecified)  106.8%
21. CCS(=O)(=O)NCC1CCN(c2cnccn2)CC1  106%
22. Cc1cn(Cc2ccc(F)cc2)nc1N  105.5%
23. Cc1ccc(Cn2cc(C)c(N)n2)cc1  101.5%
24. O=S(=O)(NCC1CCN(c2cnccn2)CC1)C1CC1  99.54%
25. CC(=O)N1C[C@@H](c2ccsc2)[C@@H]2CN(CC3CCCCC3)CC[C@@H]21  84.31%
26. CCCN(C(=O)c1ccncc1)c1nc2c(s1)CCc1c-2cnn1C  62.27%
27. CCCN(C(=O)c1cccnc1)c1nc2c(s1)CCc1c-2cnn1C  53.11%
28. Cc1nc(NCCc2ccc(Cl)cc2)cc(C(=O)N2CCCCC2)n1  24.03%
29. COc1ccc(CN2CCCn3cnc(COC(C)C)c3C2)cc1.O=C(O)C(F)(F)F  23.92%
30. CCCn1ncc(C(=O)NCCc2[nH]nc3c2CCCC3)c1C  17.81%
31. CC(=O)NC1CCCN(C(=O)CCc2cccnc2)C1 (stereo unspecified)  16.44%
32. Cc1ncc(C)c(N2Cc3cnn(Cc4ccc(F)cc4)c3C2)n1  15.3%
33. CC(C)(CNC(=O)CSc1nnnn1C1CC1)c1ccccc1F  14.51%
34. Cc1nn(Cc2ccc(F)cc2)c2[nH]nc(N)c12  12.93%
35. Cn1cc(CCNC(=O)C2(c3cccc(Cl)c3)CC2)cn1  11.84%
36. CCn1cc(Cn2cc(Cl)c(N)n2)c(C)n1  11.61%
37. CCc1nc(Cn2nc(C3CCNCC3)n(-c3ccccc3)c2=O)cs1  10.87%
38. c1ccc(CNC[C@H]2COCc3nc4cccnc4n32)cc1  10.55%
39. O=C(NCCOc1ccccc1)C1NCCc2[nH]cnc21 (stereo unspecified)  9.443%
40. CC(NC(=O)Nc1cnn(CC(N)=O)c1)c1ccc(Cl)s1 (stereo unspecified)  9.25%
41. CC(=O)NC1CCCN(C(=O)NCc2cccnc2N(C)C)C1 (stereo unspecified)  9.234%
42. O=C(NC1CCc2nccn2C1)c1ccc(NC2CC2)nc1 (stereo unspecified)  9.006%
43. Cc1nc(NCCc2ccc(Cl)cc2)cc(C(=O)N2CCOCC2)n1  8.895%
44. Cc1ccc2c(c1)CN(CC(=O)NCCc1ccc(F)cc1)CC(C)O2 (stereo unspecified)  6.694%
45. CC(C)C(C(=O)NC1CCOCC1)n1cnc2cc(F)c(F)cc21 (stereo unspecified)  3.744%
46. Cc1cn2c(n1)CCC(NC(=O)c1c[nH]c(C)n1)C2 (stereo unspecified)  3.74%
47. CC(=O)N1C[C@@H](c2ccsc2)[C@@H]2CN(Cc3ccccc3)CC[C@@H]21  3.604%
48. O=C(Nc1ccccc1)c1cccc(S(=O)(=O)NC[C@@H]2C[C@H](F)CN2)c1  3.3%
49. CC1(C)[C@H](Cc2cc(CO)on2)C[C@@H]1N(CC1CC1)CC1CC1  3.295%
50. Cc1nc(C2CCCN2CC(=O)NCCOc2ccccc2)no1 (stereo unspecified)  3.183%
51. Cc1cn2c(n1)CCC(NC(=O)c1cc(C(C)C)no1)C2 (stereo unspecified)  2.478%
52. Cc1cccc(Cn2nc(C3CCNCC3)n(-c3ccccc3)c2=O)c1  2.339%
53. CS(=O)(=O)NC1CCN(C(=O)NCCNc2ccccn2)CC1  2.154%
54. Cc1cn2c(n1)CCC(NC(=O)c1cnc(C)nc1C(C)C)C2 (stereo unspecified)  1.666%
55. CCCN(C(=O)COC)c1nc2c(s1)CCc1c-2cnn1C  1.347%
56. CC(=O)N1N=C(c2ccccc2)OC1C(=O)NCCc1cccc(Cl)c1 (stereo unspecified)  1.222%
57. Cc1cn2c(n1)CCC(NC(=O)c1ccc(CS(C)(=O)=O)cc1)C2 (stereo unspecified)  1.181%
58. O=C(NCc1cc[nH]n1)N1CCCCC(N2CCCC2)C1 (stereo unspecified)  0.854%
59. CCn1nc(CC(C)C)cc1C(=O)N1CCN([C@H]2CCCC[C@@H]2O)CC1  0.6704%
60. COCCc1noc(CN2CCCc3cccc(OC)c32)n1  0.4274%
61. CCCn1cnc(S(=O)(=O)Nc2cccnc2-n2cccn2)c1  0.1975%
62. OCc1ccc(CN2CCC(n3cc(-c4ccc(F)cc4)nn3)CC2)o1  -0.1205%
63. CS(=O)(=O)Nc1ccc(-n2c(CCCO)nc3ccccc32)cn1  -0.6251%
64. CC(=O)N1N=C(c2ccccc2)OC1C(=O)NCCC1=CCCCC1 (stereo unspecified)  -1.689%
65. O=S(=O)(Cc1ccccc1)NCC1CCN(c2cnccn2)CC1  -2.116%
66. O=C(c1cccs1)N1CC[C@H]2[C@@H]1CCC(=O)N2c1cccnc1  -2.771%
67. Cc1cnn(C2CCN(Cc3ccccc3)C2)c1N (stereo unspecified)  -3.11%
68. CC(C)N(C)CCCNC(=O)c1cnc(-c2ccccc2)nc1  -3.501%
69. COc1ccnc(N2CCN(C(C)c3nc(C)no3)CC2)n1 (stereo unspecified)  -3.819%
70. Cc1cc(C(=O)NC2CCc3nc(C)cn3C2)[nH]n1 (stereo unspecified)  -4.172%
71. CC(C)N(CCNC(=O)c1[nH]nc2ccc(I)cc12)C(C)C  -4.489%
72. CCc1nnc2n1CCN(CC(O)CN1CCC(C)CC1)C2 (stereo unspecified)  -4.838%
73. NC(=O)c1cccc(CCNCc2cnc(-c3cccs3)s2)c1  -4.854%
74. CC(=O)N1CCN(C(=O)CNc2cccc(OC(F)F)c2C)CC1  -4.859%
75. CCc1ccc(CN2CCC(CNS(=O)(=O)C3CC3)C2)nc1 (stereo unspecified)  -5.185%
76. Cc1cccc(CN2CCN(c3nc(CO)cs3)CC2)c1  -5.528%
77. CC(=O)NC1CCCN(C(=O)NCc2cccnc2-n2cccn2)C1 (stereo unspecified)  -5.614%
78. CC(=O)NCCNC(=O)NCCCc1cccc(F)c1  -6.354%
79. CC(C)(C)OC(=O)N1CCCCC1C(=O)NCc1cc[nH]n1 (stereo unspecified)  -6.483%
80. CS(=O)(=O)NC1CCCN(C(=O)NCc2cccnc2)C1 (stereo unspecified)  -6.706%
81. Cc1cn2c(n1)CCC(NC(=O)c1nc(C)ncc1Cl)C2 (stereo unspecified)  -6.875%
82. Cc1nc(-c2ccc(NCCc3ccc(O)cc3)nc2)[nH]c(=O)c1C  -6.931%
83. COCC(C)NC(=O)NCCc1cccc(OC)c1O (stereo unspecified)  -7.103%
84. CCS(=O)(=O)N1CC(c2nc(-c3ccsc3)no2)C1  -8.132%
85. Cc1ncc(CN2CCC(CNS(=O)(=O)C3CC3)C2)cn1 (stereo unspecified)  -9.849%
86. CCn1cnnc1CNC(=O)N(C)Cc1c(F)cccc1Cl  -9.877%
87. CC(C#N)CNC(=O)Nc1ccc(-c2cc[nH]n2)cc1 (stereo unspecified)  -10.22%
88. CN(C)C(=O)N[C@@H]1CN(C2CCOCC2)[C@@H]2CCCO[C@@H]21.O=C(O)C(F)(F)F  -11.3%
89. Cc1ccc(Cn2ccc(NS(C)(=O)=O)n2)cc1  -11.54%
90. CN(CC(N)=O)Cc1cc(Cl)cc2cccnc12  -12.39%
91. NC(=O)NCCC(=O)N1CCC(c2cc(-c3ccccc3Cl)n[nH]2)CC1  -13.9%
92. CN(C)CCn1cc(NC(=O)NC(C)(C)c2nccs2)cn1  -14.78%
93. NC(=O)C1CCN(CC(=O)N2CCCC2c2ccsc2)CC1 (stereo unspecified)  -14.97%
94. Cc1nc(CN2Cc3cn(C)nc3C(COCC3CC3)C2)cs1 (stereo unspecified)  -15.47%
95. CSCCC(=O)N1CCCC1c1ccsc1 (stereo unspecified)  -16.09%
96. Cc1cn2c(n1)CCC(NC(=O)c1ccc(OCC3CC3)nc1)C2 (stereo unspecified)  -16.45%
97. O=C(NCCc1nc2ccccc2s1)c1coc(CN2CCOCC2)c1  -17.38%
98. NC(=O)CN1CCC(NC(=O)N2CCCC2c2ccsc2)CC1 (stereo unspecified)  -19.01%
99. CC(C)(C#N)c1ccc(NS(=O)(=O)CC2CCCCO2)cc1 (stereo unspecified)  -23.28%
100. CCCc1cc(=O)[nH]c2nnc(SCC(=O)NCc3ccc(C)cc3)n12  -24%
101. CCc1c(C)nn(CCNC(=O)Cc2csc(C)n2)c1C  -26.69%
102. Cc1noc(-c2ccc(N(C)Cc3ccncn3)nc2)n1  -29.65%
103. Cc1nn(C)cc1Cn1cc(Cl)c(N)n1  -32.62%
104. COC(=O)c1sccc1S(=O)(=O)N1CCc2c(ncnc2N(C)C)C1  -35.5%
105. Oc1ccccc1N1CCN(c2ncnc3sc4c(c23)CCNC4)CC1  -35.6%
106. CC(=O)N1CCC(NC(=O)N2CCCC2c2ccsc2)CC1 (stereo unspecified)  -39.95%
